Data as given in PubChem BioAssay (NCI).
Compounds without any hit were thinned out: in the full panel of roughly 83,000, 20% have a hit.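 Treatment: one concentration, 48 hours, 96-well format. Scoring: percent growth, with anything below 10 considered active.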 A number with no mark means an inactive call. Active and inactive are the calls of the source.

Columns and labels:
Assay in all cases: NCI-60 one-dose screen, 48 h (100 = growth as untreated, 0 = no growth, -100 = all killed)
NCI-H23 lung = conditions: 10 µM unless noted
NCI-H226 lung = conditions: 10 µM unless noted
DU-145 prostate = conditions: 10 µM unless noted
MDA-MB-231 breast = conditions: 10 µM unless noted
SF-268 CNS = conditions: 10 µM unless noted
M14 melanoma = conditions: 10 µM unless noted
HCT-15 colon = conditions: 10 µM
HT29 colon = conditions: 10 µM unless noted
PC-3 prostate = conditions: 10 µM unless noted
UACC-62 melanoma = conditions: 10 µM unless noted
LOX IMVI melanoma = conditions: 10 µM unless noted
SK-MEL-28 melanoma = conditions: 10 µM unless noted
OVCAR-8 ovarian = conditions: 10 µM unless noted
OVCAR-5 ovarian = conditions: 10 µM unless noted
SK-OV-3 ovarian = conditions: 10 µM unless noted
OVCAR-3 ovarian = conditions: 10 µM unless noted
NCI/ADR-RES ovarian = conditions: 10 µM unless noted
SW-620 colon = conditions: 10 µM unless noted
MCF7 breast = conditions: 10 µM unless noted
KM12 colon = conditions: 10 µM unless noted

Structure (SMILES)	growth (NCI-H23 lung)	growth (NCI-H226 lung)	growth (DU-145 prostate)	growth (MDA-MB-231 breast)	growth (SF-268 CNS)	growth (M14 melanoma)	growth (HCT-15 colon)	growth (HT29 colon)	growth (PC-3 prostate)	growth (UACC-62 melanoma)	growth (LOX IMVI melanoma)	growth (SK-MEL-28 melanoma)	growth (OVCAR-8 ovarian)	growth (OVCAR-5 ovarian)	growth (SK-OV-3 ovarian)	growth (OVCAR-3 ovarian)	growth (NCI/ADR-RES ovarian)	growth (SW-620 colon)	growth (MCF7 breast)	growth (KM12 colon)
CNC(=O)Oc1cc(C(C)C)ccc1Sc1ccc(C(C)C)cc1OC(=O)NC	76.4%	83.2%	72.8%	58.4%	60.2%	89.2%	28.6%	97.6%	53.7%	47.2%	62.2%	66.3%	66.9%	95.7%	80.1%	69.2%	54.1%	43.6%	58.8%	57.9%
O=C(CF)N(O)c1ccc(/C=C/c2ccccc2)cc1	60.7%	-22.9% (active)	1.13% (active)	73.4%	42.5%	43.2%	66.6%	57.6%	62.3%	23.4%	39.8%	99.9%	39.9%	82.6%	65.6%	23.9%	44.1%	56.5%	16.5%	69.5%
O=S(=O)(F)c1ncnc2nc[nH]c12	95.5%	89.6%	–	93.9%	70%	100%	98.3%	101%	93.7%	89.8%	85.8%	97%	100%	90.7%	94.7%	60.7%	93.8%	95.4%	84.1%	81.8%
COc1ccc2c(c1)NC1=C(C(=O)OC1)C2c1cc(OC)c(OC)c(OC)c1 (stereo unspecified)	16.2%	49.6%	-24.7% (active)	6.08% (active)	22.6%	6.44% (active)	15.3%	1.35% (active)	20.6%	44.7%	11.9%	66.2%	15.2%	36.1%	36.9%	-41.9% (active)	-34.5% (active)	17.9%	9.07% (active)	-4.06% (active)
C=CCC1(CC)C(=O)NC(=S)NC1=O	100%	104%	103%	109%	101%	115%	99.9%	98%	96.8%	101%	97.2%	116%	100%	101%	97.1%	105%	104%	101%	103%	101%
CN(Cc1cccnc1)N=O	96.3%	92.3%	108%	103%	95.5%	97.4%	100%	102%	95.9%	98.3%	93.5%	108%	98.6%	99.8%	99.4%	101%	100%	98.2%	95.9%	102%
O=[N+]([O-])c1cc([N+](=O)[O-])c(Cl)c(Cl)c1Cl	43%	52.8%	-27.2% (active)	22.3%	–	-8.63% (active)	-49.1% (active)	-85.5% (active)	57.1%	14.6%	-62.6% (active)	65.9%	-41.1% (active)	65.6%	101%	-99% (active)	21.4%	–	2.17% (active)	37.4%
C[C@@H]1CC[C@@H]2[C@@H]1[C@H](OC(=O)/C=C/C1CCCCC1)[C@]1(C3CCCCC3)C[C@@H](OC(=O)CO)[C@@]2(C)O1	71.5%	56.9%	82.1%	61.5%	39.6%	65.2%	48.4%	31.4%	31.1%	69.5%	–	74.5%	23%	101%	69%	70.6%	12.2%	66.4%	40.2%	56%
